Measured values taken from the supplement of paper PMC11732987, “Enantioselective OTUD7B fragment discovery through chemoproteomics screening and high-throughput optimisation” (Communications Chemistry, 2025).
Values without a mark were called inactive.

What was measured:
Assay in all cases: log2 ratio of Biotin-Ahx-Ub-VS probe labelling (fragment/DMSO); higher = less target engagement (more negative = stronger competition), active = hit call of the paper (q ≤ 0.05, log2 ratio ≤ -1)
Details in all cases: compound concentration: 200 uM; treatment time: 3 h
USP19 = target: T1, USP19 (UniProt O94966)
T1 sequence (whole entry): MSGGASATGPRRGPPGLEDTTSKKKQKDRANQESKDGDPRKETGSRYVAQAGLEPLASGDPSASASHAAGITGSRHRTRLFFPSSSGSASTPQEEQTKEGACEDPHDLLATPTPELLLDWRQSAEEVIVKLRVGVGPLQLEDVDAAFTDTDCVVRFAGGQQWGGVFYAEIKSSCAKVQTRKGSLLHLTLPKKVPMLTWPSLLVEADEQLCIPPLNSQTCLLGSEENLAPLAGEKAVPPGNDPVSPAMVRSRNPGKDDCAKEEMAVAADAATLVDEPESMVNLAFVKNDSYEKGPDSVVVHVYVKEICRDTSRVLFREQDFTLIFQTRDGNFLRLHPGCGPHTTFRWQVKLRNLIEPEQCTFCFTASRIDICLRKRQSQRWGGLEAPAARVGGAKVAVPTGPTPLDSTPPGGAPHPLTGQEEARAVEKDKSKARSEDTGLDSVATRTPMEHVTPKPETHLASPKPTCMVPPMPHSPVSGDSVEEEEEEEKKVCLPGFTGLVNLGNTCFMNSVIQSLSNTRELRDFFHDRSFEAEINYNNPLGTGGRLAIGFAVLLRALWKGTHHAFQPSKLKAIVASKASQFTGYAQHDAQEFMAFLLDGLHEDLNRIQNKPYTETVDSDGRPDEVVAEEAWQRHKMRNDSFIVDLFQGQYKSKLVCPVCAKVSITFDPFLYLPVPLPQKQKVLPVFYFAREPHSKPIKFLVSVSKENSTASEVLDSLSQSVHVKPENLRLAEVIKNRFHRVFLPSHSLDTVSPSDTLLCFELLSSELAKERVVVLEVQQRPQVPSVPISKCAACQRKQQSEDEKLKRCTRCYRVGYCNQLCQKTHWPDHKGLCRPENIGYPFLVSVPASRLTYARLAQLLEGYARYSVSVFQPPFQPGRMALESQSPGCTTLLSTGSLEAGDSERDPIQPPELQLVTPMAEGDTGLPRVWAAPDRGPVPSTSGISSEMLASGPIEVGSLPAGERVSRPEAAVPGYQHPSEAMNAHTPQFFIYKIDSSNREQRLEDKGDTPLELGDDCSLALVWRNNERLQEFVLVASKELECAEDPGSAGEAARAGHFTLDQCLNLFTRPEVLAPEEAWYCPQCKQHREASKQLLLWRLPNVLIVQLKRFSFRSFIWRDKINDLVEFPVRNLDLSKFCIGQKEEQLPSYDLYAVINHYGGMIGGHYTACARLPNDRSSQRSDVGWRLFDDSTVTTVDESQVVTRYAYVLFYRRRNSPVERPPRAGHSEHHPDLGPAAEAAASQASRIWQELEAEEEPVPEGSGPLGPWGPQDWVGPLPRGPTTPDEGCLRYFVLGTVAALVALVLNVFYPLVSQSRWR
Method in brief: (§1)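 Labelling with Biotin-Ahx-Ub-VS (0.5 µM final, 1 h) followed a 3 h triplicate treatment of HEK293T lysate (495 µg per sample, Tris/CHAPS/IGEPAL buffer with protease inhibitors) with fragment at 200 µM or vehicle. Labelled DUBs were NeutrAvidin-enriched, digested with LysC and trypsin, and run by diaPASEF LC-MS/MS. The values, average log2 fragment/vehicle ratios by unpaired t-test, come from global-median-normalised Spectronaut label-free quantities. Proteins with ≥2 unique peptides were used.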

USP22 = target: T2, USP22 (UniProt Q9UPT9)
T2 sequence (whole entry): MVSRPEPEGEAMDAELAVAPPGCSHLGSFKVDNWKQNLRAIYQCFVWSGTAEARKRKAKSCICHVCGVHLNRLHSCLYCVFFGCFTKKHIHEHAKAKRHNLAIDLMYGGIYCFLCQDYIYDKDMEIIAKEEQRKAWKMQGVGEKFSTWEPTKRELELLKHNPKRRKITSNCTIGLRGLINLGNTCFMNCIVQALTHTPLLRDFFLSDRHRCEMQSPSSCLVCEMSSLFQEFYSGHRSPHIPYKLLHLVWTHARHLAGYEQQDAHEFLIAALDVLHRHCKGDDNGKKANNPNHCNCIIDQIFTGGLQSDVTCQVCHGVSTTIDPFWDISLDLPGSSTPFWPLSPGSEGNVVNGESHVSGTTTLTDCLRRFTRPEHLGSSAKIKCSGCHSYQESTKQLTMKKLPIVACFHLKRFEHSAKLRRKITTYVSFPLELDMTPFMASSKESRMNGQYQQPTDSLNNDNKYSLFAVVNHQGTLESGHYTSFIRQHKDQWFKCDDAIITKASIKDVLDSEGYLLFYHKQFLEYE
Method in brief: as §1

USP24 = USP24 (UniProt Q9UPU5)
Chain of USP24 (Q9UPU5 whole entry): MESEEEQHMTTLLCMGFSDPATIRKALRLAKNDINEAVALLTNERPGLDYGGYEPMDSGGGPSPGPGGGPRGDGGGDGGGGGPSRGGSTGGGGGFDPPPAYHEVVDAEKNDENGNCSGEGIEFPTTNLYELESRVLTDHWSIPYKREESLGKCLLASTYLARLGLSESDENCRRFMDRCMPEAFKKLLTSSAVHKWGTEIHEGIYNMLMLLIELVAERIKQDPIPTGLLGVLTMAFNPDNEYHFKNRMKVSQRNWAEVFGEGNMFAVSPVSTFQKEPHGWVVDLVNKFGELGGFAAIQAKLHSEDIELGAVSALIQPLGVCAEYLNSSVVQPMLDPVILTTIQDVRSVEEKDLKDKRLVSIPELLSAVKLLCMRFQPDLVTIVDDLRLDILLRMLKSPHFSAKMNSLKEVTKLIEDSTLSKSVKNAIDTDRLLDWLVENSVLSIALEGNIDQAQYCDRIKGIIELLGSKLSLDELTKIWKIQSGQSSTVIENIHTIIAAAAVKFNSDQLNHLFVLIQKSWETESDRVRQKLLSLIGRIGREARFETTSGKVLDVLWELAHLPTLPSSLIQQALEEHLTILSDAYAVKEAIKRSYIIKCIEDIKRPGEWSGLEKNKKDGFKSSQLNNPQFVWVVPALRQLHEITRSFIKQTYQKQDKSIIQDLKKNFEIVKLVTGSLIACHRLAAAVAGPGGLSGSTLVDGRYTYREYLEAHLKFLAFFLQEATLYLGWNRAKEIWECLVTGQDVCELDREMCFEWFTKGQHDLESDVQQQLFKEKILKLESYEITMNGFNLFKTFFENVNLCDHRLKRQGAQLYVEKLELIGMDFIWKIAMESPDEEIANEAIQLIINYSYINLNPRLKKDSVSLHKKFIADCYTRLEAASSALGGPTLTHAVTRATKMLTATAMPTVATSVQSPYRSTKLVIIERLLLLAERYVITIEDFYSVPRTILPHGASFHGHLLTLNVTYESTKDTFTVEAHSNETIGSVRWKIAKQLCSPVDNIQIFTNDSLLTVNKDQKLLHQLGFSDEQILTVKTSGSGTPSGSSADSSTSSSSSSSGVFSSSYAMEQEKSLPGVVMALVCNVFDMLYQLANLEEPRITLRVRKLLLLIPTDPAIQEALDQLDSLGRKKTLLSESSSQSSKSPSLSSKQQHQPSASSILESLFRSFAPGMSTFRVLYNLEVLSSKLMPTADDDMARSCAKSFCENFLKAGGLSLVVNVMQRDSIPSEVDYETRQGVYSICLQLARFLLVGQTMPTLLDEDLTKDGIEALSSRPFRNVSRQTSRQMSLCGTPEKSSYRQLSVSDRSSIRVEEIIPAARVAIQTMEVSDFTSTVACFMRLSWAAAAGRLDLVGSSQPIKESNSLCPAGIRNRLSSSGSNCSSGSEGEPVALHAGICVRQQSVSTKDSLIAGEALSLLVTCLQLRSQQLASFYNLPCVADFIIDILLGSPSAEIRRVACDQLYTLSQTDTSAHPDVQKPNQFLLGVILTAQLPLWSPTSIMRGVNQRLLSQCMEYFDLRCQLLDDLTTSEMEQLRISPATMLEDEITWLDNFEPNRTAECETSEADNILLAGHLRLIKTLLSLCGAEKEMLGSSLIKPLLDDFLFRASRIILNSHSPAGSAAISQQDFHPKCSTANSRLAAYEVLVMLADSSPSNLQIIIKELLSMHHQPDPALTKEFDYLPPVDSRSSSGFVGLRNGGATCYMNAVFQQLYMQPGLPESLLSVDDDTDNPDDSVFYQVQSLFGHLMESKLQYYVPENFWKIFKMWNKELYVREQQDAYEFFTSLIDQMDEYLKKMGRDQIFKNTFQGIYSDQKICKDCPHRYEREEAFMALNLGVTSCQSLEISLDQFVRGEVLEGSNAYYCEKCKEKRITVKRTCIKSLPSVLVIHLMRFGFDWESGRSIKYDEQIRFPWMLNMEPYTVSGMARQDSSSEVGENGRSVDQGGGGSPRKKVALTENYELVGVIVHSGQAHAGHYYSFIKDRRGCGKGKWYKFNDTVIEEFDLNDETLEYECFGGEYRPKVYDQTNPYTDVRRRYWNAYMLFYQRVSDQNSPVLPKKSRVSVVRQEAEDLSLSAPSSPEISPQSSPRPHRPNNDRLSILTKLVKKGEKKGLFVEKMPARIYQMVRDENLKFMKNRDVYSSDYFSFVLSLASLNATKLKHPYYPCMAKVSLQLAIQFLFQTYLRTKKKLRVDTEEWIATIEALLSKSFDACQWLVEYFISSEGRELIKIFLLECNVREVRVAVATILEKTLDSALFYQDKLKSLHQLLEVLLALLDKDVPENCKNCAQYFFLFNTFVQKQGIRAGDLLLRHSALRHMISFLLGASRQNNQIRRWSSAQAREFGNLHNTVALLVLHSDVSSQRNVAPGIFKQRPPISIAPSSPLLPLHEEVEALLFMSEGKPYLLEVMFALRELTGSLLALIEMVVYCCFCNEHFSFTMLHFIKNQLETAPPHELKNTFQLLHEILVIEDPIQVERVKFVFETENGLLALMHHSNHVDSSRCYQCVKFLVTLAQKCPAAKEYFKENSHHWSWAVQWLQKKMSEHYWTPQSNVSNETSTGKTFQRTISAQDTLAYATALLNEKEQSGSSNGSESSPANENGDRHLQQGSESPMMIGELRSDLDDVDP
Method in brief: as §1

USP25 = target: T3, USP25 (UniProt Q9UHP3)
T3 sequence (whole entry): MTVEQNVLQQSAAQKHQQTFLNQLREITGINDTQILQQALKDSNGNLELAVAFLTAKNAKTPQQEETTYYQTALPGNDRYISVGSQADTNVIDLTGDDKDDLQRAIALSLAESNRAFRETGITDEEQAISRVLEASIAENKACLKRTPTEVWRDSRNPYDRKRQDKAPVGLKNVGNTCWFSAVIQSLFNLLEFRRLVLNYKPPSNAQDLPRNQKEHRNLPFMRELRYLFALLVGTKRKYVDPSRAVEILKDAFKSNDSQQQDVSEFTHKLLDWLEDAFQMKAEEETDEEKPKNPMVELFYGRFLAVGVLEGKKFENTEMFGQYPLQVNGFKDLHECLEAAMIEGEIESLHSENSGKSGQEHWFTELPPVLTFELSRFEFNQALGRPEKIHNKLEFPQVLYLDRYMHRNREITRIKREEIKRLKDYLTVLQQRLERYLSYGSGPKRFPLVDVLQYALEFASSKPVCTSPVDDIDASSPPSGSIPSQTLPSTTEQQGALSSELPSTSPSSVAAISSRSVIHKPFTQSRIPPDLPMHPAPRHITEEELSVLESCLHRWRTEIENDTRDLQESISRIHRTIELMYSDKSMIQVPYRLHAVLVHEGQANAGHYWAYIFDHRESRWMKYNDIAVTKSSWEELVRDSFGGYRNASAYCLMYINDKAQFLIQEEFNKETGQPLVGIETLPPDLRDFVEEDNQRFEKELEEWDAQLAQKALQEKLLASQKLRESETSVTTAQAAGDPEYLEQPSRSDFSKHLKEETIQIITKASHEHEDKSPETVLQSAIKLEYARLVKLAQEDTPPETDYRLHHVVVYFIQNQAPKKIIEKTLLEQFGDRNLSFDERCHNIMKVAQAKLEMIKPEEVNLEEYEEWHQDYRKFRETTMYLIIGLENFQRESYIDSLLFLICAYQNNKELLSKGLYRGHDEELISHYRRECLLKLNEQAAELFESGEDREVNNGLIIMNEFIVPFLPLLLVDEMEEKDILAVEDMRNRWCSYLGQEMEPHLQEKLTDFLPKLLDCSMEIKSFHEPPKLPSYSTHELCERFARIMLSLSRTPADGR
Method in brief: as §1

USP28 = target: T4, USP28 (UniProt Q96RU2)
T4 sequence (whole entry): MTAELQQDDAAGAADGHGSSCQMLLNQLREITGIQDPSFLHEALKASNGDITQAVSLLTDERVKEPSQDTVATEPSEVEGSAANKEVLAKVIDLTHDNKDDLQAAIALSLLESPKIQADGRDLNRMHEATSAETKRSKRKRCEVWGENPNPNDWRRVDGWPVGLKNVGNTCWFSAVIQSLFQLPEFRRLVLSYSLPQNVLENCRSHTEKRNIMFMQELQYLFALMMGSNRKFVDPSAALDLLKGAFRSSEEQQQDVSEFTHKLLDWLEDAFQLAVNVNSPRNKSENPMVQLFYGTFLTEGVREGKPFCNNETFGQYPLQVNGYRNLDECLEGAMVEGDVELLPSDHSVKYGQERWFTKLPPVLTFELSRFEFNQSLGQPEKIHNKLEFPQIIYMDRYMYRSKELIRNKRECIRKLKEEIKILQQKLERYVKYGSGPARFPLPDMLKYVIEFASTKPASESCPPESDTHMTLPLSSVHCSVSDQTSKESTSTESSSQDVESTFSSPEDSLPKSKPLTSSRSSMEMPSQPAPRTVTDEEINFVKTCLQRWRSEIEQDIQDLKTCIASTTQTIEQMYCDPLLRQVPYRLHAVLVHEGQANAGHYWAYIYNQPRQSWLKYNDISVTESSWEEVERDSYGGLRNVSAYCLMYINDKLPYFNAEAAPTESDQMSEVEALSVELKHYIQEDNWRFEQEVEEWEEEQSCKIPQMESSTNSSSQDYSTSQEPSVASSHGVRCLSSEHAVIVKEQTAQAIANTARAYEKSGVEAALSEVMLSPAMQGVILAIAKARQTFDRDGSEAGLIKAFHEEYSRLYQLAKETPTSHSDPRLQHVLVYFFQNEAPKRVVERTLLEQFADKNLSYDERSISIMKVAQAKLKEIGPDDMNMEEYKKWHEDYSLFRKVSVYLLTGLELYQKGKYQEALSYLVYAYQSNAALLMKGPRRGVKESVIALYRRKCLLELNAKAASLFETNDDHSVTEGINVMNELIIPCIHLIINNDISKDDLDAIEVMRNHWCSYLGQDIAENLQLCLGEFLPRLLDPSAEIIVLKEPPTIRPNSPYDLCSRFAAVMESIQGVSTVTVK
Method in brief: as §1

With O=C(CCl)Nc1cccc(C(=O)N2CCSCC2)c1 the “log2 ratio of Biotin-Ahx-Ub-VS probe labelling” value (shortened to “log2 ratio”) (USP19) was -0.239, the “log2 ratio” value (USP22) was -0.0474 and the “log2 ratio” value (USP24) was -0.522. For the same compound, the “log2 ratio” value (USP25) was -1.17 (active) and the “log2 ratio” value (USP28) was -0.818.
